Values joined by “and” are separate entries in the source; they are usually repeats but may differ in a detail not shown here. Equal values may be shown once. Records with an inconclusive call do not appear. Active and inactive are the calls of the source. The call rests on the fitted dose curve; in most records, active means well fitted curve in the direction sought with a large enough effect; inconclusive means small, poorly fitted or top-dose-only effect, or another doubt; inactive means no such curve, though single readings can be large; an effect the other way counts as inactive or inconclusive.
Assays:
[1] = qHTS for compounds that reverse cellular toxicity of Amyloid beta (A-beta) peptide in yeast: LOPAC Validation Assay (AID 720559);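 further: plate controls were DMSO for no effect and equimolar ferric chloride plus clioquinol rescue for full effect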
Procedure, shortened: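 Yeast cells expressing toxic A-beta were combined with pinned compounds in growth medium and incubated 48 hr at 30 C. Growth was read as absorbance at 600 nm and normalized to DMSO and to an equimolar FeCl3/clioquinol positive control.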

[2] = qHTS for Activators of Parkin Expression: LOPAC Validation Assay (NLuc Reporter) (AID 720572)
Procedure, shortened: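 NLuc signal, read 10 min after reagent and following a prior FLuc read, is normalized to DMSO (0) and positive controls (100%). Cells: neuronal Parkin-promoter coincidence reporter line; compounds tested 7-point, 24 h, 37 C, 5% CO2.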

[3] = qHTS for Activators of Parkin Expression: LOPAC Validation Assay (FLuc Reporter) (AID 720573)
Procedure, shortened: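 Neuronal cell line stably carrying FLuc/NLuc coincidence reporter under Parkin promoter; cells plated 24 h, then compounds added in 7-point dose response for 24 h at 37 C. FLuc luminescence read; normalized to DMSO and positive control (100%).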

[4] = molecular target: T1, Hexokinase-4 (Homo sapiens) + Glucokinase regulatory protein (Homo sapiens) (UniProt P35557+Q14397); assay: qHTS assay for inhibitors of recombinant human GCK-GKRP interaction: Diaphorase-coupled assay (AID 743205)
T1 sequence (P35557 whole entry, looked up): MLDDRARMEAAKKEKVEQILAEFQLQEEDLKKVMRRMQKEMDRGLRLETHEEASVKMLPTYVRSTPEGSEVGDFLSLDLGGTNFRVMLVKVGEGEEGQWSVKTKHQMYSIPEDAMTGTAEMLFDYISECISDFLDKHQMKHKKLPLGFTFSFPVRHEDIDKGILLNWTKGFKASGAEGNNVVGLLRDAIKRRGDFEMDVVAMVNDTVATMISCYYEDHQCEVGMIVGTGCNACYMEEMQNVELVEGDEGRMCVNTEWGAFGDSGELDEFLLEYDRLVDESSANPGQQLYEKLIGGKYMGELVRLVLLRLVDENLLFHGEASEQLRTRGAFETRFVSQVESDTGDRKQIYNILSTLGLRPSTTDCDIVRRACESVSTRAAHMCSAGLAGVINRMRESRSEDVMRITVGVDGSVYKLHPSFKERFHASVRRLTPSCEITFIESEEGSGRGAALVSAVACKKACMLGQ
T1 sequence (Q14397 whole entry, looked up): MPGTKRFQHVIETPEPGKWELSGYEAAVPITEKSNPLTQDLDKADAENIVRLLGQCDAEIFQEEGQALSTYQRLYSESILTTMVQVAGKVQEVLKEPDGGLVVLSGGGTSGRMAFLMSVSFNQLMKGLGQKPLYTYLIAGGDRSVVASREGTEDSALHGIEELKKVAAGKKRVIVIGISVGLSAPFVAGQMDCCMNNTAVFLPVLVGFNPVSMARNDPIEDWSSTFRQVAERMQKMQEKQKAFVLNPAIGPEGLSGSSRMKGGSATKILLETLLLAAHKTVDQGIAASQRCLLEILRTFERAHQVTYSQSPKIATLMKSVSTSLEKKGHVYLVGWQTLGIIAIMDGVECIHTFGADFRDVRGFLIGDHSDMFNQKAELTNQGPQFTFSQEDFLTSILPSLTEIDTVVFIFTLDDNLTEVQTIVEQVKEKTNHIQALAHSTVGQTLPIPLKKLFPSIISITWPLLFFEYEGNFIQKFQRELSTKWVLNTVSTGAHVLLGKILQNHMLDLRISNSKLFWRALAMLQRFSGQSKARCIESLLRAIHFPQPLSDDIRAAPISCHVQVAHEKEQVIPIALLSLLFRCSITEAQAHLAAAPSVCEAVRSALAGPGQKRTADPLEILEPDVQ
Procedure, shortened: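 GST-GCK (10 nM) with FLAG-GKRP (10 nM), 5 mM glucose and 0.4 mM ATP in pH 7.6 Hepes; compounds preincubated 20 min with substrate. G6PDH/diaphorase coupling converts resazurin to resorufin, read kinetically (ex 525/em 590 nm) for 30 min.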

[5] = molecular target: T1, Hexokinase-4 (Homo sapiens) + Glucokinase regulatory protein (Homo sapiens); assay: qHTS assay for inhibitors of recombinant human GCK-GKRP interaction: ADP-Glo assay (AID 743206);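 further: plate controls were DMSO plus enzyme for no effect and no enzyme for full effect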
Procedure, shortened: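 Pin-transferred compounds meet a 15 nM GST-GCK/15 nM FLAG-GKRP/2 uM S6P mix (dispense concentrations). ATP is then added to 0.4 mM final with 5 mM glucose, and the reaction runs 60 min at room temperature. ADP is quantified luminescently.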

[6] = molecular target: T1, Hexokinase-4 (Homo sapiens) + Glucokinase regulatory protein (Homo sapiens); assay: qHTS assay for inhibitors of recombinant human GCK-GKRP interaction: HTRF assay (AID 743207);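 further: 0% = DMSO with GCK present and -100% = DMSO wells lacking GCK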
Procedure, shortened: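 GST-GCK and FLAG-GKRP (5 nM each) were combined with 2 uM S6P in pH 7.1 Hepes/MgCl2/KCl/DTT buffer, then compound and anti-FLAG XL665/anti-GST K antibodies were added. After 60 min at room temperature, HTRF 665/615 nm emission was read.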

[7] = qHTS Assay for Identifying Gametocytocidal Compounds (AID 743244);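 further: on the % scale 0 is the no-effect control and ±100 the full control effect; actives lower the fluorescent signal which means gametocytes are killed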; conditions: P. falciparum 3D7 stage III-V gametocytes, alamarBlue, 72 h; max response: stronger effect = lower value
Procedure, shortened: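 Fluorescence at Ex 525/Em 598 nm, recorded 24 h after alamarBlue addition, reports residual metabolic activity of 3D7 gametocytes (stages III–V) following 72 h compound exposure at 37 °C, 5% CO2.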

COc1cc2c(cc1OC)-c1cc(=Nc3c(C)cc(C)cc3C)n(C)c(=O)n1CC2
inactive: outcome [1] | Potency [2] | outcome [3] | outcome [4] | outcome [5] | Potency [6] | max response [7] 25.2%

CCCNC(C)C(=O)Nc1ccccc1C (stereo not given)
inactive: outcome [1] | outcome [3] | outcome [4] | outcome [5] | Potency [6] | max response [7] 7.26% and 27.6%

CC(C)COCC(CN(Cc1ccccc1)c1ccccc1)N1CCCC1 (stereo not given)
inactive: outcome [1] | outcome [4] | outcome [5] | Potency [6]

C[C@]12CCC(=O)C=C1CC[C@@H]1[C@@H]2CC[C@@]2(C)[C@H]1CC[C@]2(O)C(=O)CO
inactive: outcome [1] | Potency [2] | outcome [3] | outcome [4] | outcome [5] | Potency [6] | max response [7] -4.53% and -8.22%

CN(C)CCCN1c2ccccc2Sc2ccc(C(F)(F)F)cc21
inactive: outcome [1] | Potency [2] | outcome [3] | outcome [4] | outcome [5] | Potency [6]

C[C@@H](O)[C@H]1C(=O)N2C(C(=O)O)=C(SCCN=CN)C[C@H]12
inactive: outcome [1] | outcome [3] | outcome [4] | outcome [5] | Potency [6] | max response [7] 3.85% and 8.18%

O=C1CC2(CCCC2)CC(=O)N1CCCCN1CCN(c2ncccn2)CC1
inactive: outcome [1] | Potency [2] | outcome [3] | outcome [4] | outcome [5] | Potency [6]

NC(=O)c1ncn([C@@H]2O[C@H](CO)[C@@H](O)[C@H]2O)c1O
inactive: outcome [1] | outcome [3] | outcome [4] | outcome [5] | Potency [6]

NC/C=C/C(=O)O
inactive: outcome [1] | Potency [2] | outcome [4] | outcome [5] | Potency [6] | max response [7] 18.4% and 29.6%

Brc1c(NC2=NCCN2)ccc2nccnc12
inactive: outcome [1] | outcome [4] | outcome [5] | Potency [6] | max response [7] -8.09% and 19.7%

C[C@]12CC[C@@H]3c4ccc(O)cc4C[C@@H](CCCCCCCCCS(=O)CCCC(F)(F)C(F)(F)F)[C@H]3[C@@H]1CC[C@@H]2O (stereo not given in full)
inactive: outcome [1] | Potency [2] | outcome [4] | outcome [5] | Potency [6]

CSc1ccc(C(=O)c2[nH]c(=O)[nH]c2C)cc1
inactive: outcome [4] | outcome [5] | Potency [6] | max response [7] 9.34% and 5.87%

C#CCN(C)CCCOc1ccc(Cl)cc1Cl
inactive: outcome [1] | Potency [2] | outcome [4] | outcome [5] | Potency [6] | max response [7] -2.39% and 17.1%

CN(C)C(=O)Oc1cccc([N+](C)(C)C)c1
inactive: outcome [1] | outcome [4] | outcome [5] | Potency [6]

CNC1(C)C2CCC(C2)C1(C)C (stereo not given)
inactive: outcome [1] | Potency [2] | outcome [3] | outcome [4] | outcome [5] | Potency [6] | max response [7] 12.1% and 8.7%

C[N+](C)(C)CCCCCCCCCC[N+](C)(C)C
inactive: outcome [4] | outcome [5] | Potency [6]

C[C@H](CS)C(=O)N1CCC[C@H]1C(=O)O
inactive: outcome [1] | Potency [2] | outcome [3] | outcome [4] | outcome [5] | Potency [6] | max response [7] -9.05% and 12%

CCN(CC)CCNC(=O)c1ccc(NC(C)=O)cc1
inactive: outcome [1] | Potency [2] | outcome [4] | outcome [5] | Potency [6] | max response [7] 11.5% and -3.43%

CCOC(=O)c1cnc2c(cnn2CC)c1NN=C(C)C
inactive: outcome [1] | outcome [4] | outcome [5] | Potency [6] | max response [7] 1.49% and 6.62%

Source: PubChem BioAssay (NCATS)
